Measurements: publication PMC5515408, “Sequence-specific DNA binding by MYC/MAX to low-affinity non-E-box motifs”
Whole data set: some 5,000 sequences, median “log2 normalized fluorescence” near 0.089, cut for the highest 2% near 0.81. This excerpt belongs to a sample that is enriched for the highest values.

The sequences below were run against MYC (p64);MAX (p21), in MYC:MAX (human;human, UniProt P01106-1;P61244-2 1-439;1-151, |) (assay: protein-binding microarray (anti-MAX antibody); PBM: 15 mM Tris-HCl pH 7.5, 100 mM KCl, 0.075% NP40, 7.5 mM beta-mercaptoethanol, 375 ng/ul BSA, 8 ng/ul poly(dA-dT):(dA-dT), 550 ng complex, 60 min, room tempe; high values mean tight binding). Conditions: protein: recombinant;recombinant; tags: 6xHis;6xHis; copies: 1;1; label: 3' end of printed strand (linker) attached to glass slide; dsDNA, one strand shown.
Procedure, shortened: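 Recombinant His-tagged human MYC:MAX or MAX:MAX dimers (550 ng, expressed in E. coli) were incubated for 60 min at room temperature in Tris-KCl buffer, pH 7.5, with NP40, BSA and poly(dA-dT) competitor. The custom Agilent glass array held ~5000 unique 12-nt sequences, each spotted in triplicate and made double-stranded by primer extension. Bound protein was detected with anti-MAX and secondary antibodies and scanned at 543 nm. Binding is reported as log2 normalized fluorescence.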

Sequence of MYC (p64);MAX (p21), in MYC:MAX (P01106 16-454, chain 1 of 2): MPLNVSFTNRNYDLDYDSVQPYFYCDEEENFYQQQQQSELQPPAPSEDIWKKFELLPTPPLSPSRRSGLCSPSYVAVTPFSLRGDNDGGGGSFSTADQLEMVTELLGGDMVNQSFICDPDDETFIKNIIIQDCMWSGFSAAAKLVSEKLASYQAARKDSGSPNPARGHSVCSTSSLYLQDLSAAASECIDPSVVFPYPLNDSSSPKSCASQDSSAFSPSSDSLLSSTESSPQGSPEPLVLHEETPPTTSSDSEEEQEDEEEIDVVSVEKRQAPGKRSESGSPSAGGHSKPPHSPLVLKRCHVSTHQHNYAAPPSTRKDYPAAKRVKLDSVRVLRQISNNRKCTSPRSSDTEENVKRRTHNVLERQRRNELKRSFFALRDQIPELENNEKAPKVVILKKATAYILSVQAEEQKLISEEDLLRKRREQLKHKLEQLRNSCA
Sequence of MYC (p64);MAX (p21), in MYC:MAX (P61244 other isoform, or with tags, fused parts or gaps |, chain 2 of 2): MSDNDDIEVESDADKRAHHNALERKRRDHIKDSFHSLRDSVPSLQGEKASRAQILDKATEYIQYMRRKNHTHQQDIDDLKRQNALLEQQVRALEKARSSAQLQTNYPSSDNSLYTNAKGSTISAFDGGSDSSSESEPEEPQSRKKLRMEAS

Row | Sequence | binding signal
1 | CCGGCTTGCACTTGGTATTAATAGCTAAGATTACTATATCGACG | 0.318 log2 normalized fluorescence
2 | CCGGCGGACGCGTGGTATTAATAGCTAAGATTACTATATCGACG | 0.64 log2 normalized fluorescence
3 | CCGGCAGATACGTGGTGTTAATAGCTAAGATTACTATATCGACG | 0.257 log2 normalized fluorescence
4 | CCGGCGTATACGTGGTATTAATAGCTAAGATTACTATATCGACG | 0.202 log2 normalized fluorescence
5 | CCGGCCGACACGCGGTATTAATAGCTAAGATTACTATATCGACG | 0.697 log2 normalized fluorescence
6 | CCGGCGAGCACGTGGTATTAATAGCTAAGATTACTATATCGACG | 0.525 log2 normalized fluorescence
7 | CCGGCTGAGCGATAGTATTAATAGCTAAGATTACTATATCGACG | -0.0333 log2 normalized fluorescence
8 | CCGGCTGACCGGGTGTATTAATAGCTAAGATTACTATATCGACG | 0.119 log2 normalized fluorescence
9 | CCGGCTGATAAGGTGTATTAATAGCTAAGATTACTATATCGACG | 0.0319 log2 normalized fluorescence
10 | CCGGCTTGCACGTGGTATTAATAGCTAAGATTACTATATCGACG | 1.01 log2 normalized fluorescence
11 | CCGGCTGAAAAAGGGTATTAATAGCTAAGATTACTATATCGACG | -0.0246 log2 normalized fluorescence
12 | CCGGCTGACACGTGTACTTAATAGCTAAGATTACTATATCGACG | 0.823 log2 normalized fluorescence
13 | CCGGCTGACACGTCATGTTAATAGCTAAGATTACTATATCGACG | 0.5 log2 normalized fluorescence
14 | CCGGCCGGCACGTGGTATTAATAGCTAAGATTACTATATCGACG | 0.723 log2 normalized fluorescence
15 | CCGGCTGACCAAAGGTATTAATAGCTAAGATTACTATATCGACG | 0.0357 log2 normalized fluorescence
16 | CCGGCTTACACGTGATATTAATAGCTAAGATTACTATATCGACG | 0.75 log2 normalized fluorescence
17 | CCGGCTGAACCGCGGTATTAATAGCTAAGATTACTATATCGACG | 0.103 log2 normalized fluorescence
18 | CCGGCCTACACGTGGTGTTAATAGCTAAGATTACTATATCGACG | 0.779 log2 normalized fluorescence
19 | CCGGCCGACACGTGCTATTAATAGCTAAGATTACTATATCGACG | 0.722 log2 normalized fluorescence
20 | CCGGCTGAGCAGCGGTATTAATAGCTAAGATTACTATATCGACG | 0.0954 log2 normalized fluorescence
21 | CCGGCTGACCAGTTGTATTAATAGCTAAGATTACTATATCGACG | 0.159 log2 normalized fluorescence
22 | CCGGCTGACACGCGCTATTAATAGCTAAGATTACTATATCGACG | 0.811 log2 normalized fluorescence
23 | CCGGCCGTCACGTGGTTTTAATAGCTAAGATTACTATATCGACG | 0.74 log2 normalized fluorescence
24 | CCGGCTGACCCTTGATATTAATAGCTAAGATTACTATATCGACG | 0.0562 log2 normalized fluorescence
25 | CCGGCTGAATAATTGTATTAATAGCTAAGATTACTATATCGACG | -0.0392 log2 normalized fluorescence
26 | CCGGCTGCCACGACGTATTAATAGCTAAGATTACTATATCGACG | 0.371 log2 normalized fluorescence
27 | CCGGCTGAGGTTTGGTATTAATAGCTAAGATTACTATATCGACG | -0.0536 log2 normalized fluorescence

Row | Sequence | binding signal
28 | CCGGCTGTCACGTGATATTAATAGCTAAGATTACTATATCGACG | 0.587 log2 normalized fluorescence
29 | CCGGCAGACACGTGATCTTAATAGCTAAGATTACTATATCGACG | 0.751 log2 normalized fluorescence
30 | CCGGCTGAAGGGGGGTATTAATAGCTAAGATTACTATATCGACG | 0.855 log2 normalized fluorescence
31 | CCGGCTCGCACGTGGTATTAATAGCTAAGATTACTATATCGACG | 0.665 log2 normalized fluorescence
32 | CCGGCTAAGACGTGGTATTAATAGCTAAGATTACTATATCGACG | 0.411 log2 normalized fluorescence
33 | CCGGCTGACGTCAGGTATTAATAGCTAAGATTACTATATCGACG | 0.293 log2 normalized fluorescence
34 | CCGGCTGATGGGCAGTATTAATAGCTAAGATTACTATATCGACG | 0.0215 log2 normalized fluorescence
35 | CCGGCTGACGCGGAGTATTAATAGCTAAGATTACTATATCGACG | 0.127 log2 normalized fluorescence
36 | CCGGCTGACACGTGGCGTTAATAGCTAAGATTACTATATCGACG | 0.519 log2 normalized fluorescence
37 | CCGGCTCACACGTGTTATTAATAGCTAAGATTACTATATCGACG | 0.827 log2 normalized fluorescence
38 | CCGGCTGACACGTGTGCTTAATAGCTAAGATTACTATATCGACG | 0.818 log2 normalized fluorescence
39 | CCGGCTGAGGGAGAGTATTAATAGCTAAGATTACTATATCGACG | -0.0403 log2 normalized fluorescence
40 | CCGGCTGAAAGAGTGTATTAATAGCTAAGATTACTATATCGACG | 0.0309 log2 normalized fluorescence
41 | CCGGCTGACACGTGCCTTTAATAGCTAAGATTACTATATCGACG | 0.722 log2 normalized fluorescence
42 | CCGGCAGACACGTCGTATTAATAGCTAAGATTACTATATCGACG | 0.32 log2 normalized fluorescence
43 | CCGGCTGACCTCTGGTATTAATAGCTAAGATTACTATATCGACG | -0.0273 log2 normalized fluorescence
44 | CCGGCTGATACTTGGTTTTAATAGCTAAGATTACTATATCGACG | 0.0375 log2 normalized fluorescence
45 | CCGGCTGACACTTAGTATTAATAGCTAAGATTACTATATCGACG | 0.231 log2 normalized fluorescence
46 | CCGGCTAACACAAGGTATTAATAGCTAAGATTACTATATCGACG | 0.534 log2 normalized fluorescence
47 | CCGGCGGACACGAGGTATTAATAGCTAAGATTACTATATCGACG | 0.562 log2 normalized fluorescence
48 | CCGGCTGACGATCAGTATTAATAGCTAAGATTACTATATCGACG | -0.0317 log2 normalized fluorescence
49 | CCGGCGCAAACGTGGTATTAATAGCTAAGATTACTATATCGACG | 0.579 log2 normalized fluorescence
50 | CCGGCTGACACGTAGAGTTAATAGCTAAGATTACTATATCGACG | 0.293 log2 normalized fluorescence
51 | CCGGCAGACACGTGGTATTAATAGCTAAGATTACTATATCGACG | 0.798 log2 normalized fluorescence
52 | CCGGCTGACACGTGCTATTAATAGCTAAGATTACTATATCGACG | 0.869 log2 normalized fluorescence
53 | CCGGCTGACTAGTAGTATTAATAGCTAAGATTACTATATCGACG | -0.00827 log2 normalized fluorescence
